Experimental data: PubChem BioAssay AID1851 (National Center for Advancing Translational Sciences (NCATS), 2009)
Where “and” joins values, the source holds several entries; their conditions need not be identical. Equal entries are not always repeated. The whole screen tested about 16,000 compounds, of which about 5,700 (36%) were called active. Not shown: some 24% with an inconclusive outcome. The call rests on the fitted dose curve; in most records, active means well fitted curve in the direction sought with a large enough effect; inconclusive means small, poorly fitted or top-dose-only effect, or effect the other way; inactive means no such curve, though single readings can be large or run the other way. The list shows a part of the results.
On the % scale 0 is the no-effect control and ±100 the full control effect.

Each compound was assayed against Cytochrome P450 1A2 (Homo sapiens) (UniProt P05177) (assay: Cytochrome panel assay with activity outcomes). Conditions: recombinant CYP, pro-luciferin dealkylation, luminescence, p450-cyp1a2; series mostly up to 57.1 µM; activity, negative = inhibition: at the top concentration.
Cytochrome P450 1A2 (Homo sapiens), sequence (P05177 whole entry, looked up): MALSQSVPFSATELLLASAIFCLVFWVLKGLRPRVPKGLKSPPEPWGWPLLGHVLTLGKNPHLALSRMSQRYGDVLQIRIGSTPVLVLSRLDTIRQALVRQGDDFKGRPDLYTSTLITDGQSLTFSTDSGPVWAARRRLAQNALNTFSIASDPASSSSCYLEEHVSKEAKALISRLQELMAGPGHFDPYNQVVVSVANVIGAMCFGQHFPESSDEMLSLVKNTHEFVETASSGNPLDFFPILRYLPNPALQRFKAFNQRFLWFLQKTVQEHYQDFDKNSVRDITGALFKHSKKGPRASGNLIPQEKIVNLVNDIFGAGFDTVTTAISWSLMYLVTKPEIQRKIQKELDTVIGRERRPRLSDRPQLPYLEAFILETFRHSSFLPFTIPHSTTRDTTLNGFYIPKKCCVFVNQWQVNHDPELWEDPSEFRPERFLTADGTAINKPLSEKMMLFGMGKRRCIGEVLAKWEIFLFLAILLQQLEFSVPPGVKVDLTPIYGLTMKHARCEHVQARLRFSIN
With `C[C@@H]1OC2C3=C(C(=O)[C@H]4O[C@@H]4[C@H]3O)[C@@H]1[C@H]1[C@H](C)OC=C3[C@H](O)[C@H]4O[C@H]4/C(=N\OCc4ccccc4)[C@@]321` the activity, negative = inhibition was -13.5% [at 11.4 µM] (inactive).
`CCOC(=O)c1c2ccc(OCC(=O)N/N=C/c3ccc(Cl)cc3)cc2n2ccccc12` was tested, and the AC50 was 3.16 µM (active).
`Cc1cc(C(=O)N/N=C/c2cccc([N+](=O)[O-])c2)c(C)o1` was tested, and the AC50 was 1.41 µM (active).
With `O=C(Nc1cccc(F)c1)N1CCC2(CC1)CCN(C(=O)c1csnn1)CC2` the “activity, negative = inhibition” value was -6.38% (inactive).
With `CC(C)NC(=O)N1CCC2(CC1)CCN(C(=O)c1cnccn1)CC2` the “activity, negative = inhibition” value was 0.219% (inactive).
`O=C1[C@H]2[C@H]3[C@H](O)[C@H](O)C/C(=N/OC[C@@H](O)COCc4ccco4)[C@H]3CC[C@@H]2C(=O)N1Cc1ccc2c(c1)OCO2` was tested, and the activity, negative = inhibition was 6.71% [at 11.4 µM] (inactive).
In the case of `COC(=O)C1CCN(c2cc(=O)n(C3CCCCC3)c(=O)[nH]2)CC1`, the “activity, negative = inhibition” value is reported as -5.49% (inactive).
With `COC(=O)[C@@]1(Cc2ccccc2)[C@H]2c3cc(C(=O)N4CCCC4)n(Cc4ccc(OC)c(OC)c4)c3C[C@H]2CN1C(=O)c1ccccc1` the “activity, negative = inhibition” value was -22.9% (inactive).
With `CN(C)CCNc1nc2c(c(=O)n(C)c(=O)n2C)n1C` the “activity, negative = inhibition” value was -7.73% [at 11.4 µM] (inactive).
For `CCNc1ncc2ncc(=O)n(C3CC3)c2n1`, the AC50 was 3.16 µM (active).
In the case of `COC(=O)[C@@H]1CC[C@H](C)[C@@H](c2ccc(C)cc2)N1C(=O)c1ccc(/C=N\OCC[C@@H]2C=C[C@H](OC(C)=O)[C@H](COC(C)=O)O2)cc1`, the activity, negative = inhibition is reported as -3.4% [at 11.4 µM] (inactive).
For `Cc1ccc(-c2nn3c(C)nnc3c3ccccc23)cc1S(=O)(=O)NCc1ccccc1`, the “activity, negative = inhibition” value was -15.2% (inactive).
With `NC(=O)C1=CN([C@@H]2O[C@@H](COP(=O)(O)OP(=O)(O)OC[C@@H]3O[C@H](n4cnc5c(N)ncnc54)[C@@H](OP(=O)(O)O)[C@@H]3O)[C@H](O)[C@@H]2O)C=CC1` the “activity, negative = inhibition” value was 10.8% (inactive).
In the case of `Cc1cnc(CNc2ncnc3ccc(-c4ccoc4)cc23)cn1`, the AC50 is reported as 12.6 µM (active).
With `CCN1C(=O)C(O)(CC(=O)/C=C/C=C/c2ccccc2)c2ccccc21` (configuration not stated) the AC50 was 10 µM (active).
`CCOc1ccc(-n2c(SCC(=O)Nc3ccc(OC)cc3OC)nc3c(c2=O)SCC3)cc1` was tested, and the “activity, negative = inhibition” value was -16.2% (inactive).
With `Cc1c(C(=O)O)nc(/C=C\C(=O)O)[nH]c1=O` the activity, negative = inhibition was -6.61% [at 11.4 µM] (inactive).
For `Cc1ccc(C2CC(=O)c3cnc(N4CCc5ccccc5C4)nc3C2)cc1` (configuration not stated), the “activity, negative = inhibition” value was -13.4% (inactive).
`CCOC(=O)C1=NNC2(c3ccc(Cl)cc3)C(=O)N(c3cc(C)cc(C)c3)C(=O)C12` (configuration not stated) was tested, and the “activity, negative = inhibition” value was -0.857% (inactive).
In the case of `O=C1CC(c2ccccc2)Cc2nc(N3CCc4ccccc4C3)ncc21` (configuration not stated), the AC50 is reported as 3.55 µM (active).
`O=C1C[C@@H](O)[C@@H](O)[C@@H]2[C@H]3C(=O)N(c4ccc(F)cc4F)C(=O)[C@@H]3CC[C@H]12` was tested, and the activity, negative = inhibition was 8.95% [at 11.4 µM] (inactive).
For `Cc1ccc(CS(=O)(=O)CCC(=O)NCCCN2CCCC2)cc1`, the “activity, negative = inhibition” value was -13.9% (inactive).
For `COCCN1C(=O)c2ccccc2C(C(=O)Nc2ccc3c(c2)OCCO3)C1c1ccc(F)cc1` (configuration not stated), the “activity, negative = inhibition” value was -3.22% (inactive).
In the case of `COc1ccc2nc(C)cc(SCC(=O)Nc3c(C)cc(C)cc3C)c2c1`, the “activity, negative = inhibition” value is reported as -12.6% (inactive).
With `C[C@@]12CCC(=O)C=C1CC[C@@H]1[C@@H]2[C@H](O)C[C@]2(C)[C@@H]1CC[C@]2(O)C(=O)CO` the activity, negative = inhibition was -6.61% [at 25.6 µM] (inactive).
With `CC(C)=NO[C@@H](C)c1cn([C@H](CO)Cc2ccccc2)nn1` the activity, negative = inhibition was -7.23% [at 11.4 µM] (inactive) and -1.97% [at 11.4 µM] (inactive).
In the case of `C[C@H]1CN(CCO)CCN1c1ccccc1`, the “activity, negative = inhibition” value is reported as -18.4% [at 11.4 µM] (inactive).
In the case of `COC(=O)[C@@]1(Cc2ccc(F)cc2)[C@H]2c3cc(C(=O)N4CCCC4)n(CCc4c[nH]c5ccccc45)c3C[C@H]2CN1C(=O)c1ccccc1`, the “activity, negative = inhibition” value is reported as -7.35% (inactive).
`O=c1[nH]c2ccccc2c2ccccc12` was tested, and the AC50 was 0.251 µM (active).
With `O=C(O)C[n+]1ccccc1` the activity, negative = inhibition was -7.86% [at 11.4 µM] (inactive).
With `COc1ccccc1CNc1ncnc2ccc(-c3cccc(C#N)c3)cc12` the AC50 was 0.251 µM (active).
With `CN(C)c1ccc(-c2nc3n(n2)C(c2cccnc2)C2=C(CC(C)(C)CC2=O)N3)cc1` (configuration not stated) the AC50 was 3.16 µM (active).
For `O=C(O)c1ccc(CNCc2ccccc2)cc1`, the activity, negative = inhibition was -10.8% [at 11.4 µM] (inactive).
With `S=C(Nc1ccccc1)Nc1nccs1` the AC50 was 0.794 µM (active).
In the case of `COc1ccc(OC)c(S(=O)(=O)N2CCC(C(=O)NCCc3ccccc3)CC2)c1`, the “activity, negative = inhibition” value is reported as 3.39% (inactive).
`O=C(c1csnn1)N1CCC2(CCCN(c3ccc(-c4ccccc4)cc3)C2)CC1` was tested, and the AC50 was “inactive”.
For `CCCNC(=O)OC[C@@H]1O[C@H](CCO/N=C(\C)CCN2CCCCc3nc(C)c(C)cc32)C=C[C@@H]1Oc1ccc(OC)cc1`, the activity, negative = inhibition was 3.81% [at 11.4 µM] (inactive).
With `O=C(COc1ccc([N+](=O)[O-])cc1)NN=C1CCCC1` the AC50 was 12.6 µM (active).
In the case of `C[C@@H]1C[C@H](OC(=O)[C@@H](O)c2ccccc2)CC(C)(C)N1C`, the activity, negative = inhibition is reported as -5.2% [at 25.6 µM] (inactive).
With `Cc1sc2ncn(CC(=O)NCCCC(=O)N3CCN(c4ncccn4)CC3)c(=O)c2c1C` the “activity, negative = inhibition” value was -23.7% (inactive).
For `CCCC(=O)NNC(=O)CCC(=O)NCc1ccccc1`, the AC50 was “inactive”.
In the case of `O=C(CCNc1cccc(Cl)c1)c1cccs1`, the AC50 is reported as 10 µM (active).
In the case of `CC(C)(C)NC(=O)NC(=O)CSc1nnc2ccccn12`, the “activity, negative = inhibition” value is reported as -9.41% (inactive).
For `c1ccc2c(c1)oc1c(NCCCn3ccnc3)ncnc12`, the AC50 was 0.0562 µM (active).
With `COC(=O)c1cnn(C(=O)c2cc(OC)ccc2Br)c1N` the AC50 was 28.2 µM (active).
`Nc1nnnn1/N=C\c1ccc(Cl)c([N+](=O)[O-])c1` was tested, and the AC50 was 5.01 µM (active).
With `CC1=NN(c2ccccc2)C(=O)/C1=C\N1CC(C)OC(C)C1` (configuration not stated) the “activity, negative = inhibition” value was -23.7% (inactive).
